From PubChem BioAssay (Tox21)
Inconclusive results are not listed. Where a call stands in place of a potency, no number is given. The source made the active and inactive calls. Calls follow the shape of the dose curve; as a rule, active = well fitted activation curve with a large enough effect in the repeat runs; inconclusive = weak or mixed curves; inactive = no such curve, though single readings can be large or run the other way.

target: Nuclear receptor subfamily 1 group I member 2 (Homo sapiens) (UniProt O75469); assay: Human pregnane X receptor (PXR) small molecule agonists, qHTS assay (AID 1346982); settings: PXR-Luc HepG2, CYP3A4 luciferase reporter, 24 h; series mostly up to 92.4 µM; also: nearly all actives have a fitted effect of over 35% in size
How it was run: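 Reporter HepG2 cells expressing PXR-Luc are cultured in charcoal-stripped FBS (5%), treated with compounds for 24 hr at 37 C, and assayed by ONE-Glo luminescence after 30 min at room temperature.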
Potency is read from the fitted curve at half-maximal effect.

Chain of Nuclear receptor subfamily 1 group I member 2 (Homo sapiens) (O75469 whole entry, looked up): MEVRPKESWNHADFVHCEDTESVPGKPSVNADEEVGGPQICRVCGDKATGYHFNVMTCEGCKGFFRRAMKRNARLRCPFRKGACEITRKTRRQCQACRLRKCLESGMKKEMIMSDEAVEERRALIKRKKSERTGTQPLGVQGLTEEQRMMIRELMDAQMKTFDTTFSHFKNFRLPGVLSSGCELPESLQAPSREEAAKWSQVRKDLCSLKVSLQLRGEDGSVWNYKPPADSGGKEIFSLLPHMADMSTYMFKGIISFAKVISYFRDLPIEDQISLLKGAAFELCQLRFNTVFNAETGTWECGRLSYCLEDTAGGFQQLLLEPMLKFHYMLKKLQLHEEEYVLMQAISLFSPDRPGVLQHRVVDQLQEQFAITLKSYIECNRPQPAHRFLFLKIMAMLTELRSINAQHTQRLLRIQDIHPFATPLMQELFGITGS

SMILES	Potency
CCS(=O)(=O)C(C)(C)S(=O)(=O)CC	inactive
O=C(O)c1ccc2[nH]cc(CCCCN3CC=C(c4ccccc4)CC3)c2c1	inactive
O=[N+]([O-])c1cc(Cl)c(Cl)c(Cl)c1	inactive
CCN(Cc1ccc(Cl)nc1)/C(=C/[N+](=O)[O-])NC	inactive
C[N+](C)=CCl	inactive
CCC(C)(C)c1cc(-n2nc3ccccc3n2)c(O)c(C(C)(C)CC)c1	69.6 µM (active)
OCCSCSCCO	inactive
ClCCCN1CCN(c2cccc(Cl)c2)CC1	inactive
C=C(C)CN(CC)c1c([N+](=O)[O-])cc(C(F)(F)F)cc1[N+](=O)[O-]	27.3 µM (active)
CC(C)[N+](=O)[O-]	inactive
Cc1cccc(C#N)c1	inactive
COC(=O)c1ccccc1S(=O)(=O)NC(=O)N(C)c1nc(C)nc(OC)n1	inactive
CC(C)(C)C(=O)C(Oc1ccc(Cl)cc1)n1cncn1 (configuration not stated)	27.3 µM (active)
CN1C(=S)CN=C(c2ccccc2)c2cc(Cl)ccc21	26.6 µM (active)
O=NN1CCN(N=O)CC1	inactive
O=C(O)c1cccc(Cl)c1	inactive
O=CNC(N1CCN(C(NC=O)C(Cl)(Cl)Cl)CC1)C(Cl)(Cl)Cl (configuration not stated)	27.3 µM (active)
Cc1ncc2n1-c1ccc(Cl)cc1C(c1ccccc1F)=NC2	33.5 µM (active)
CCOC(=O)CP(=O)(OCC)OCC	inactive

SMILES	Potency
COC(=O)C(c1ccccc1)C1CCCCN1 (configuration not stated)	inactive
COC(=O)C(C)Oc1ccc(Oc2ccc(Cl)cc2Cl)cc1 (configuration not stated)	inactive
C[C@H]1CCC[C@H](O)CCCCCc2cc(O)cc(O)c2C(=O)O1	7.75 µM (active)
CC(C)CC(N(C)C)C1(c2ccc(Cl)cc2)CCC1 (configuration not stated)	inactive
CCCCc1ccc(O)cc1	inactive
C[C@@H]1CN(C2CCC(C#N)(c3ccc(F)cc3)CC2)CC[C@]1(C(=O)O)c1ccccc1 (some centres not stated)	inactive
COc1cc(OC)nc(Oc2cccc(Oc3nc(OC)cc(OC)n3)c2C(=O)O)n1	inactive
N#CCNCC#N	inactive
CCNc1nc(NC(C)C)nc(OC)n1	27.3 µM (active)
Cc1cnc[nH]1	inactive
COc1cc2c(cc1OC)[C@@]13CCN4CC5=CCO[C@H]6CC(=O)N2[C@H]1[C@H]6[C@H]5C[C@H]43	21.7 µM (active)
CCC1(c2ccccc2)C(=O)NC(=O)NC1=O	inactive
CC(Oc1ccc(Oc2ncc(C(F)(F)F)cc2Cl)cc1)C(=O)O (configuration not stated)	inactive
CN(N=O)C(N)=O	inactive
NC1=NC(=O)C(c2ccccc2)O1 (configuration not stated)	inactive
OC(Cn1cncn1)(c1ccc(F)cc1)c1ccccc1F (configuration not stated)	inactive
ClC(Cl)Br	inactive
CCC#N	inactive
